The antibiotic and cytotoxicity screens of Wong et al. (2023)
About 3,300 (8.5%) of roughly 39,000 compounds were called active. Many of the other results were omitted from the sample, so actives are more common in it than they were.

What follows are compounds tested on HepG2 (assay: cytotoxicity call (relative viability < 0.9)). Settings: 10 µM.
For `COc1cccc(C#Cc2ccc3c(c2)O[C@H](CN(C)C(=O)c2ccccn2)[C@H](C)CN([C@@H](C)CO)S3(=O)=O)c1`, the cytotoxicity call was “inactive”.
`NC(=O)c1ccc[n+](C2OC(COP(=O)([O-])OP(=O)(O)OCC3OC(n4cnc5c(N)ncnc54)C(O)C3O)C(O)C2O)c1` (stereo not given) was tested, and the cytotoxicity call was “inactive”.
For `C[C@@H]1CN([C@H](C)CO)C(=O)c2cc(NS(C)(=O)=O)ccc2O[C@@H]1CN(C)C(=O)Nc1ccccc1`, the cytotoxicity call was “inactive”.
`C[C@H](CO)N1C[C@H](C)[C@@H](CN(C)S(=O)(=O)c2ccc(F)cc2)Oc2ncc(-c3ccncc3)cc2C1=O` was tested, and the cytotoxicity call was “inactive”.
In the case of `O=C(C[C@@H]1CC=CCC[C@@H](Cc2ccc(F)cc2)C(=O)OC[C@@H](Cc2c[nH]c3ccccc23)NC1=O)N[C@H](CO)Cc1ccccc1`, the cytotoxicity call is reported as “active”.
For `N=C(C[n+]1ccccc1)NO`, the cytotoxicity call was “active”.
With `Cc1noc(C)c1NC(=O)Nc1ccc2c(c1)C(=O)N([C@@H](C)CO)C[C@@H](C)[C@H](CN(C)Cc1ccccc1)OCCCC[C@H](C)O2` the cytotoxicity call was “inactive”.
In the case of `O=C1c2ccccc2C(=O)c2c1ccc(O)c2O`, the cytotoxicity call is reported as “inactive”.
In the case of `Cc1ccc(S(=O)(=O)N(C)C[C@H]2Oc3c(NS(C)(=O)=O)cccc3C(=O)N([C@@H](C)CO)C[C@@H]2C)cc1`, the cytotoxicity call is reported as “inactive”.
For `COc1ccc(S(=O)(=O)Nc2ccc3c(c2)C(=O)N([C@H](C)CO)C[C@H](C)[C@H](CN(C)Cc2ccc(Cl)c(Cl)c2)OCCCC[C@@H](C)O3)cc1`, the cytotoxicity call was “active”.
In the case of `C[C@@H]1CCCCO[C@@H](CN(C)Cc2ccccc2)[C@@H](C)CN([C@@H](C)CO)C(=O)c2cc(NC(=O)Cc3ccccc3)ccc2O1`, the cytotoxicity call is reported as “inactive”.
With `O=C(O)CN1CCCCCC1=O` the cytotoxicity call was “inactive”.
With `O=C1CN(S(=O)(=O)Cc2ccccc2)C[C@H]2[C@@H](c3ccc(C#Cc4ccc(F)cc4)cc3)[C@H](CO)N12` the cytotoxicity call was “inactive”.
`C[C@H]1CCCCO[C@H](CN(C)C(=O)NC2CCCCC2)[C@@H](C)CN([C@@H](C)CO)C(=O)c2cc(NC(=O)Nc3ccccc3)ccc2O1` was tested, and the cytotoxicity call was “active”.
In the case of `C[C@@H]1CN([C@H](C)CO)S(=O)(=O)c2ccc(C#Cc3cccnc3)cc2O[C@H]1CN(C)C(=O)Nc1ccc2c(c1)OCO2`, the cytotoxicity call is reported as “inactive”.
`COc1ccc(S(=O)(=O)N(C)C[C@@H]2OCCCC[C@@H](C)Oc3ccc(NC(=O)C4CCCCC4)cc3C(=O)N([C@H](C)CO)C[C@H]2C)cc1` was tested, and the cytotoxicity call was “active”.
For `Cc1noc(C)c1NC(=O)N(C)C[C@H]1Oc2c(NS(C)(=O)=O)cccc2C(=O)N([C@@H](C)CO)C[C@H]1C`, the cytotoxicity call was “inactive”.
With `C[C@H](CO)N1C[C@H](C)[C@@H](CN(C)C(=O)CN2CCOCC2)Oc2ncc(C3=CCCCC3)cc2C1=O` the cytotoxicity call was “inactive”.
For `C[C@H](CO)N1C[C@H](C)[C@@H](CN(C)C(=O)C2CCCCC2)OCCCC[C@H](C)Oc2ccc(NC(=O)NC3CCCCC3)cc2C1=O`, the cytotoxicity call was “inactive”.
For `COc1ccc(NC(=O)N(C)C[C@H]2OCCCC[C@H](C)Oc3ccc(NC(=O)Nc4ccccc4)cc3C(=O)N([C@@H](C)CO)C[C@H]2C)cc1`, the cytotoxicity call was “inactive”.
`O=c1nc(N2CCc3ccccc3C2)cn[nH]1` was tested, and the cytotoxicity call was “inactive”.
`C[C@H]1CN([C@@H](C)CO)C(=O)c2cccc(NC(=O)c3ccc(-c4nccs4)cc3)c2O[C@H]1CN(C)C(=O)Nc1cccc2ccccc12` was tested, and the cytotoxicity call was “inactive”.
For `C[C@@H]1CN([C@H](C)CO)C(=O)c2cc(C#CC3(O)CCCC3)cnc2O[C@H]1CN(C)C(=O)Cc1ccccc1`, the cytotoxicity call was “inactive”.
In the case of `C[C@@H](O)c1cccc(C(F)(F)F)c1`, the cytotoxicity call is reported as “inactive”.
In the case of `C[C@H](CO)N1C[C@H](C)[C@H](CN(C)Cc2ccc(C(F)(F)F)cc2)Oc2c(NC(=O)C3CCCCC3)cccc2C1=O`, the cytotoxicity call is reported as “inactive”.
For `Cc1noc(C)c1NC(=O)Nc1ccc2c(c1)C(=O)N([C@H](C)CO)C[C@@H](C)[C@H](CN(C)Cc1ccccc1)OCCCC[C@@H](C)O2`, the cytotoxicity call was “inactive”.
For `O=C(C[C@H]1CC[C@@H]2[C@H](COC[C@H](O)CN2CC2CCOCC2)O1)N1CCOCC1`, the cytotoxicity call was “inactive”.
`C[C@@H]1CN([C@H](C)CO)C(=O)c2cc(NS(=O)(=O)c3ccc(F)cc3)ccc2O[C@@H]1CN(C)Cc1ccc(Cl)c(Cl)c1` was tested, and the cytotoxicity call was “inactive”.
In the case of `CC(C[N+](C)(C)C)OC(N)=O.[Cl-]` (stereo not given), the cytotoxicity call is reported as “inactive”.
In the case of `C[C@H](CO)N1C[C@H](C)[C@H](CN(C)Cc2ccc(Oc3ccccc3)cc2)Oc2ccc(NC(=O)Nc3ccc4c(c3)OCO4)cc2C1=O`, the cytotoxicity call is reported as “inactive”.
In the case of `Cc1noc(C)c1S(=O)(=O)Nc1ccc2c(c1)CC(=O)N([C@H](C)CO)C[C@H](C)[C@@H](CN(C)Cc1ccc(Oc3ccccc3)cc1)O2`, the cytotoxicity call is reported as “active”.
In the case of `CC(C)NC(=O)Nc1ccc2c(c1)CC(=O)N([C@@H](C)CO)C[C@@H](C)[C@H](CN(C)Cc1ccc(Oc3ccccc3)cc1)O2`, the cytotoxicity call is reported as “inactive”.
With `C[C@@H]1CCCCO[C@H](CN(C)C(=O)Nc2ccc(C(F)(F)F)cc2)[C@@H](C)CN([C@H](C)CO)C(=O)c2cc(N(C)C)ccc2O1` the cytotoxicity call was “inactive”.
`C=CCC[C@@H](Cc1ccc(F)cc1)C(=O)O[C@@H](CNC(=O)[C@@H](CC=C)CC(=O)N(CCO)Cc1ccccc1)c1ccccc1` was tested, and the cytotoxicity call was “active”.
With `C[C@@H]1CCCCO[C@@H](CN(C)C(=O)Nc2ccc3c(c2)OCO3)[C@@H](C)CN([C@@H](C)CO)C(=O)c2cc(NC(=O)CCC(F)(F)F)ccc2O1` the cytotoxicity call was “inactive”.
For `C[C@H](O)C#Cc1ccc2c(c1)O[C@@H](CN(C)C)[C@H](C)CN([C@@H](C)CO)S2(=O)=O`, the cytotoxicity call was “inactive”.
In the case of `Cc1ccc(S(=O)(=O)Nc2ccc3c(c2)C(=O)N([C@@H](C)CO)C[C@@H](C)[C@H](CN(C)Cc2ccc(-c4ccccc4)cc2)O3)cc1`, the cytotoxicity call is reported as “inactive”.
In the case of `CNCc1cccc2ccccc12`, the cytotoxicity call is reported as “inactive”.
With `CC(=O)OC1CCC2(C)C(CCC3C2CCC2(C)C3CC3OC4(CCC(C)CO4)C(C)C32)C1` (stereo not given) the cytotoxicity call was “inactive”.
With `C[C@@H]1CN([C@@H](C)CO)C(=O)c2cc(Br)cnc2O[C@@H]1CN(C)C(=O)CN1CCOCC1` the cytotoxicity call was “inactive”.
`CO[C@H]1CN(C)C(=O)c2ccc(NS(=O)(=O)c3cn(C)cn3)cc2OC[C@H](C)N(Cc2cccc(F)c2)C[C@H]1C` was tested, and the cytotoxicity call was “inactive”.
With `C[C@H](CO)N1C[C@H](C)[C@H](CN(C)Cc2ccc(C(F)(F)F)cc2)Oc2ccc(NC(=O)Cc3cn(C)c4ccccc34)cc2CC1=O` the cytotoxicity call was “inactive”.
With `C[C@H]1CN([C@@H](C)CO)C(=O)Cc2cc(NC(=O)Nc3cccc4ccccc34)ccc2O[C@H]1CN(C)C(=O)Nc1ccc(C(F)(F)F)cc1` the cytotoxicity call was “inactive”.
For `Cc1noc(C)c1S(=O)(=O)Nc1ccc2c(c1)C(=O)N([C@@H](C)CO)C[C@H](C)[C@H](CN(C)S(=O)(=O)c1ccccc1)O2`, the cytotoxicity call was “inactive”.
For `CN1C(=O)c2cc(NC(=O)c3cccs3)ccc2OC[C@@H]2O[C@@H](CC(=O)NCC(F)(F)F)CC[C@@H]21`, the cytotoxicity call was “inactive”.
With `O=C(C[C@@H]1C[C@H]2c3cc(NC(=O)Nc4ccccc4F)ccc3O[C@H]2[C@H](CO)O1)NCc1ccc(Oc2ccccc2)cc1` the cytotoxicity call was “inactive”.
With `C[C@@H]1CCCCO[C@@H](CN(C)Cc2ccc(Cl)c(Cl)c2)[C@@H](C)CN([C@H](C)CO)C(=O)c2cc(NC(=O)Nc3ccccc3)ccc2O1` the cytotoxicity call was “inactive”.
For `CC(C)NC(=O)N(C)C[C@H]1Oc2ccc(NS(=O)(=O)c3ccc(Cl)cc3)cc2C(=O)N([C@H](C)CO)C[C@@H]1C`, the cytotoxicity call was “inactive”.
With `C[C@H]1CN([C@@H](C)CO)C(=O)Cc2cc(NC(=O)c3ccncc3)ccc2O[C@@H]1CN(C)S(=O)(=O)c1ccc(F)cc1` the cytotoxicity call was “inactive”.
`COCC(=O)Nc1ccc2c(c1)C(=O)N(C)C[C@H](OC)[C@H](C)CN(Cc1ccccc1OC)[C@H](C)CO2` was tested, and the cytotoxicity call was “inactive”.
With `C[C@H]1CN([C@@H](C)CO)C(=O)Cc2cc(NC(=O)NC3CCCCC3)ccc2O[C@@H]1CN(C)Cc1ccc(Cl)c(Cl)c1` the cytotoxicity call was “inactive”.
For `C[C@H](CO)N1C[C@H](C)[C@H](CN(C)Cc2ccc(Oc3ccccc3)cc2)Oc2ccc(NC(=O)CCCCCC(=O)Nc3ccccc3N)cc2CC1=O`, the cytotoxicity call was “inactive”.
With `Cc1noc(C)c1S(=O)(=O)N(C)C[C@H]1Oc2ccc(NC(=O)C3CC3)cc2CC(=O)N([C@@H](C)CO)C[C@@H]1C` the cytotoxicity call was “inactive”.
With `COc1ccc([C@H]([C@@H](O)Cc2ccccc2)N(C/C=C/[C@@H](O)c2ccccc2)[C@@H](Cc2ccccc2)C(OC)OC)cc1` the cytotoxicity call was “inactive”.
In the case of `C[C@@H]1CN([C@@H](C)CO)C(=O)c2cc(NC(=O)Nc3ccc(C(F)(F)F)cc3)ccc2O[C@@H](C)CCCCO[C@H]1CN(C)Cc1ccc(C(F)(F)F)cc1`, the cytotoxicity call is reported as “active”.
For `COCCc1nc2c(c(=O)n(C)c(=O)n2C)n1C`, the cytotoxicity call was “inactive”.
`C[C@@H]1CCCCO[C@H](CN(C)Cc2ccc(C(F)(F)F)cc2)[C@H](C)CN([C@H](C)CO)C(=O)c2cc(NC(=O)CCCN(C)C)ccc2O1` was tested, and the cytotoxicity call was “inactive”.
`C[C@@H]1CCCCO[C@H](CN(C)C(=O)Nc2ccc3c(c2)OCO3)[C@H](C)CN([C@H](C)CO)C(=O)c2cc(NC(=O)NC3CCCCC3)ccc2O1` was tested, and the cytotoxicity call was “active”.
With `C[C@@H]1CCCCO[C@@H](CN(C)C(=O)NC2CCCCC2)[C@@H](C)CN([C@H](C)CO)C(=O)c2cc(NC(=O)c3ccncc3)ccc2O1` the cytotoxicity call was “inactive”.
With `COc1ccccc1CNC(=O)C[C@H]1C[C@@H]2c3cc(NC(=O)c4ccc5c(c4)OCO5)ccc3O[C@@H]2[C@H](CO)O1` the cytotoxicity call was “inactive”.
For `CN(C)CCCOc1nn(Cc2ccccc2)c2ccccc12.Cl`, the cytotoxicity call was “active”.
`COc1ccc(NC(=O)Nc2ccc3c(c2)C(=O)N([C@@H](C)CO)C[C@H](C)[C@H](CN(C)Cc2ccc4c(c2)OCO4)OCCCC[C@@H](C)O3)cc1` was tested, and the cytotoxicity call was “inactive”.
`C[C@H](CO)N1C[C@H](C)[C@H](CN(C)Cc2ccncc2)OCCCC[C@H](C)Oc2ccc(NC(=O)Nc3ccc(C(F)(F)F)cc3)cc2C1=O` was tested, and the cytotoxicity call was “active”.
For `COc1ccc(NC(=O)Nc2ccc3c(c2)CC(=O)N([C@H](C)CO)C[C@@H](C)[C@@H](CN(C)S(=O)(=O)c2cn(C)cn2)O3)cc1`, the cytotoxicity call was “inactive”.
With `COc1cc2nccc(Oc3ccc(NC(=O)c4cn(C(C)C)c(=O)n(-c5ccc(F)cc5)c4=O)cc3F)c2cc1OC` the cytotoxicity call was “active”.
`COCC#Cc1ccc2c(c1)O[C@H](CN(C)C(=O)CN(C)C)[C@H](C)CN([C@H](C)CO)S2(=O)=O` was tested, and the cytotoxicity call was “inactive”.
For `O=C(Nc1ccc2c(c1)[C@H]1C[C@H](CC(=O)N3CCc4ccccc4C3)O[C@@H](CO)[C@H]1O2)C1CCOCC1`, the cytotoxicity call was “inactive”.
In the case of `CCC(=O)n1ccc(C(=O)N2CCOCC2)n1`, the cytotoxicity call is reported as “inactive”.
In the case of `C[C@@H](C(=O)N(C)C[C@H]1OCc2ccccc2-c2c(n(C)c3ccccc23)C(=O)N([C@@H](C)CO)C[C@@H]1C)c1ccccc1`, the cytotoxicity call is reported as “inactive”.
With `COc1ccc2c(-c3ccc(Cl)cc3)c(C)oc2c1` the cytotoxicity call was “active”.
